# Measured values from PubChem BioAssay AID1445 (SRMLSC, 2008).
# About 910 (0.41%) of roughly 220,000 compounds were called active. Only a selection was taken, and actives are over-represented in it overall. Entries with a potency or affinity are not part of this list. A number with no mark means an inactive call.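 The calls were made as follows: active = primary inhibition above the hit cutoff, then over 50% inhibition at one or more dose response concentrations (cut at about 23% in these data, passing the limit was not always enough); inconclusive = conflicting primary data, or primary hits not chosen for dose response; inactive = low primary inhibition, or under 50% at every dose.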 Where a SMILES comes first, the peptide text is derived from it. The star is where a group is joined. Boc = CC(C)(C)OC(=O)*
# Molecular target: Aminopeptidase N (Plasmodium falciparum (isolate 3D7)) (UniProt O96935)
# Sequence (O96935 whole entry, looked up): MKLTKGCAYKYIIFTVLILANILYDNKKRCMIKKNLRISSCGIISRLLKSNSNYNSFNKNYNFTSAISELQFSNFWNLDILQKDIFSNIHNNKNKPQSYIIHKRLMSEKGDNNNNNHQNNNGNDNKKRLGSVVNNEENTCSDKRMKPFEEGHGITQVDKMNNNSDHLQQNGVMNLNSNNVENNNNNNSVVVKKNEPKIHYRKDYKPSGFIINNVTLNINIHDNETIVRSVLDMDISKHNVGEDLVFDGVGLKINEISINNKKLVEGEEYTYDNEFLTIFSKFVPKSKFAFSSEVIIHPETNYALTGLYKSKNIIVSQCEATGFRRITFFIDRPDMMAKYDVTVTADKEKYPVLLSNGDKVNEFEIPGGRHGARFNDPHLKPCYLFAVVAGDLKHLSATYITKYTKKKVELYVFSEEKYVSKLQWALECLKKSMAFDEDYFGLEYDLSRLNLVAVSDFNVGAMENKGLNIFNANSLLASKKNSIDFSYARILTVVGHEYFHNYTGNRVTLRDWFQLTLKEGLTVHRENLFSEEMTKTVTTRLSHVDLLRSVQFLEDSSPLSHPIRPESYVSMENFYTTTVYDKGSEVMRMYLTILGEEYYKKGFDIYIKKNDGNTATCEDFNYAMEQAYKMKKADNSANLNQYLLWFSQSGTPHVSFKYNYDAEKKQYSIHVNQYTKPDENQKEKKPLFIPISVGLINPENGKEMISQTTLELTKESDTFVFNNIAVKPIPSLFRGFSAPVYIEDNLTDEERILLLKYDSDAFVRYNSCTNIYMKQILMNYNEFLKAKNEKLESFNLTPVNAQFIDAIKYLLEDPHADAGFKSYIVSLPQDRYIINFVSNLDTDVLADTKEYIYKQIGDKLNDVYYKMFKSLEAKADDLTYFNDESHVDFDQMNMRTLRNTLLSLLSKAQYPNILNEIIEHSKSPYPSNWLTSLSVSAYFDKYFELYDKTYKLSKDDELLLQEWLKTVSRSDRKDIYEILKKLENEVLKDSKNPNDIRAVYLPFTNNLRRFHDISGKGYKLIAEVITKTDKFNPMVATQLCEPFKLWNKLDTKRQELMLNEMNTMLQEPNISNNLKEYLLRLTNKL
# Test: malaria alanyl aminopeptidase activity blockers – biochemical, fluorogenic H-Leu-NHMec substrate, 1536-well (AID 1445);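 also: plate controls were DMSO full reaction for no effect and no enzyme background for full effect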
# Conditions: recombinant M1AAP, H-Leu-NHMec fluorogenic kinetic assay
# [1] = at 30 µM, stronger effect = higher value unless noted
smiles,measurement,setting,value
CN(CCNC(=O)CCCOc1cc(=O)n(C)c2ccccc12)Cc1ccccc1,inhibition,[1],2.96%
Cc1ccc(S(=O)(=O)Nc2ccccc2-c2ccccc2NS(=O)(=O)c2ccc(C)cc2)cc1,inhibition,[1],17.1%
O=C(N/N=C/c1ccccn1)c1cc(-c2ccccc2)nc2ccccc12,inhibition,[1],-10.8%
O=C(OCC(=O)N1CCc2ccccc21)c1nc(Cl)ccc1Cl,inhibition,[1],0.15%
COC(=O)C1=C(Nc2ccc(C)cc2)C=C(C)C(C(=O)OC)C1c1ccc(OC)cc1 (centres undefined),inhibition,[1],-4%
CC(=O)Nc1cccc(/C(C)=N/NC(=O)c2cc(-c3ccncc3)nc3ccccc23)c1,inhibition,[1],10.5%
CC(=O)NS(=O)(=O)c1ccc(NC(=O)c2ccc3c(c2)C(=O)N(CCC(C)C)C3=O)cc1,inhibition,[1],9.98%
O=C(CSc1ncc(C(F)(F)F)cc1Cl)NCC1CCCO1 (centres undefined),inhibition,[1],0.4%
O=C(CSc1nnc(SCc2ccccc2)s1)N/N=C/c1ccc(Cl)cc1Cl,inhibition,[1],5.23%
CCOc1ccc(NC(=O)CN(C)C(=O)C2CCCC2)cc1OCC,inhibition,[1],8.15%
C=CCSc1nnc(NC(=O)c2ccc(Cl)nc2)s1,inhibition,[1],2.22%
Cc1nc2ccc(Cl)cc2nc1C,inhibition,[1],5.55%
COc1nnc(-c2ccc(N3CCOCC3)c(NC(C)=O)c2)c2ccccc12,inhibition,[1],4.98%
COc1ccc(C(=O)/C(C#N)=N/Nc2ccc([N+](=O)[O-])cc2)cc1,inhibition,[1],3.64%
Cc1ccc2[nH]c(=O)c(CNC(C)C)cc2c1,inhibition,[1],11.4%
Nc1c(C(=O)N2CCOCC2)sc(=S)n1-c1ccccc1,inhibition,[1],24.9% (active)
COC(=O)c1ccc(N(C(=O)CNC(=O)c2ccco2)C(C(=O)NC2CCCC2)c2ccco2)cc1 (centres undefined),inhibition,[1],-1.68%
COC(=O)C(Cc1ccccc1)NC(=O)C(CC(C)C)NC(=O)OC(C)(C)C (stereo not drawn) (Boc-Leu-Phe-OMe; configuration not given here),inhibition,[1],-2.73%
CCOC(=O)C1CCCN(CC(=O)c2c[nH]c3ccc(C)cc23)C1 (centres undefined),inhibition,[1],5.27%
CC(C)NC(=S)N(C)C1(c2ccccc2Cl)CCCCC1=O (centres undefined),inhibition,[1],2.06%
Cc1sc2ncnc(SCc3ccc(C(=O)O)cc3)c2c1C,inhibition,[1],8.46%
CC(C)(C)NC(=O)CSc1nnc(Cc2ccccc2)n1CC1CCCO1 (centres undefined),inhibition,[1],2.88%
COc1c(O)cc2c(c1O)C(=O)CC(c1ccccc1)O2 (centres undefined),inhibition,[1],4.17%
COC(=O)c1ccc(/C=C2\N=C(SC)SC2=O)cc1,inhibition,[1],6.81%
O=C(N/N=C(\Cc1ncc[nH]1)c1ccccc1)c1cccnc1,inhibition,[1],16.6%
O=C(NCc1ccccc1)c1nc2ccccc2s1,inhibition,[1],1.19%
CCn1c(C(=O)N2CCC(C(=O)NCc3cccs3)CC2)cc2sccc21,inhibition,[1],18.2%
O=C(CCNC(=O)c1ccccc1)N=Nc1c(O)[nH]c2ccccc12,inhibition,[1],14%
O=C(NCCc1nc2ccccc2[nH]1)/C(=C/c1ccc2c(c1)OCO2)NC(=O)c1ccccc1Cl,inhibition,[1],4.92%
Cc1ccc2nc(-c3ccc(N)cc3)sc2c1,inhibition,[1],3.99%
C=CCOC(=O)c1[nH]c2c(c1C)C(=O)CC(c1ccco1)C2 (centres undefined),inhibition,[1],9.27%
COc1cc(/C=C(\C#N)c2nc3ccccc3[nH]2)ccc1OC(=O)c1ccco1,inhibition,[1],7.39%
CCOc1cccc2cc(C(=O)Nc3ccccc3-c3ccccc3)c(=O)oc12,inhibition,[1],1.66%
O=c1[nH]c2sc3c(c2c2nncn12)CCCC3,inhibition,[1],2.29%
CSc1nc2c(c(=O)[nH]1)C(c1cccs1)C1=C(CCCC1=O)N2 (centres undefined),inhibition,[1],9.61%
O=[N+]([O-])c1ccccc1/C=N/N1CCN(c2ccc(Cl)cc2)CC1,inhibition,[1],1.05%
C/C(=N\NC(=O)CCc1ccccc1)C1C(=O)c2ccccc2C1=O,inhibition,[1],0.57%
Cc1ccc(CN2CCN(C(=O)C3CCC3)CC2)cc1,inhibition,[1],27.7% (active)
O=C(O)c1cccc(-n2cccc2/C=C2\SC(=O)N(Cc3ccccc3F)C2=O)c1,inhibition,[1],15.3%
O=C(CSc1nc(-c2cccs2)cc(C(F)(F)F)n1)NCc1ccco1,inhibition,[1],8.47%
CC(NC(=O)c1ccccc1Cl)C(=O)O (centres undefined),inhibition,[1],-7.3%
CCN(CC)CC(=O)Nc1cccc2c1C(=O)c1ccccc1C2=O,inhibition,[1],5.73%
O=C(N1CCOCC1)C1(c2ccc(Cl)cc2)CCCC1,inhibition,[1],-5.21%
OCCN1CCN(CCOc2ccccc2-c2ccccc2)CC1,inhibition,[1],-1.14%
O=C(CSc1nccn1-c1ccc(Cl)cc1)Nc1ccc2c(c1)OCO2,inhibition,[1],1.54%
COC(=O)N/N=C\c1ccc(OC(=O)c2ccco2)cc1,inhibition,[1],5.66%
CC(=O)Cc1nsc(NC(=O)c2ccc(Br)o2)n1,inhibition,[1],0.84%
Cc1nn(-c2cc(N3CCCC3)ccc2[N+](=O)[O-])c(=O)c2ccccc12,inhibition,[1],8.6%
CC(CN1CCCC1)C(=O)NN (centres undefined),inhibition,[1],-2.99%
CN(C(=O)c1cnc2n(c1=O)CCS2)C1CCCCC1,inhibition,[1],7.72%
CCOC(=O)CSc1nc(C)c2cccc(C)c2n1,inhibition,[1],0.76%
CCN(CC)c1nc2ccccc2nc1-n1nc(C)cc1C,inhibition,[1],25.1% (active)
O=C(O)CCCC(=O)Nc1cc([N+](=O)[O-])ccc1O,inhibition,[1],7.33%
O=C(Nc1ccc2snnc2c1)N1CCSCC1,inhibition,[1],6.62%
Cc1oc(C)c2c(=O)ccc3c(c12)OC(N)=C(C#N)C3c1ccccc1 (centres undefined),inhibition,[1],12.5%
CC(C)c1ccc(S(=O)(=O)N2CCN(C(=O)c3ccco3)CC2)cc1,inhibition,[1],0.71%
O=C1CS/C(=C/C(=O)c2ccccc2)N1,inhibition,[1],25.3% (active)
CC(=O)N(c1ccc2oc(=O)sc2c1)S(=O)(=O)c1cccs1,inhibition,[1],21.6%
FC(F)(F)c1cccc(OCCN2CCN(Cc3ccccc3)CC2)c1,inhibition,[1],-0.96%
CC(C(=O)Nc1ccc(N2CCOCC2)cc1)N1C(=O)c2ccccc2C1=O (centres undefined),inhibition,[1],4.39%
O=C(O)CC1=C(Nc2ccccc2)C(=O)N(c2ccccc2)C1c1ccc(F)cc1 (centres undefined),inhibition,[1],-3.54%
O=C(NCCc1nc2ccccc2[nH]1)c1ccco1,inhibition,[1],-3.58%
Cc1[nH][nH]c(=O)c1C(c1ccc([N+](=O)[O-])cc1)c1c(C)[nH][nH]c1=O,inhibition,[1],-16.2%
COc1ccc2cc(CN(C(=O)Nc3ccccc3)C3CCCC3)c(=O)[nH]c2c1,inhibition,[1],10.9%
O=C(/C=C/c1cccc(Br)c1)N1CCN(c2ccccn2)CC1,inhibition,[1],12.4%
CCC1=NN2C(=N)/C(=C\c3ccc(SCc4ccco4)o3)C(=O)N=C2S1,inhibition,[1],7.98%
COc1ccc(-c2[nH]c(-c3cccc(OC)c3)nc2SCC(=O)NCc2ccco2)cc1,inhibition,[1],25.2% (active)
N#C/C(=C\c1ccc(-c2cccc(Cl)c2)o1)C(=O)Nc1cccc2cccnc12,inhibition,[1],-0.58%
CC(C)C1NC2(C(=O)c3ccccc3C2=O)C2C(=O)N(c3ccc(F)cc3)C(=O)C12 (centres undefined),inhibition,[1],0.46%
CC(C)c1ccc(C(N)=S)cc1,inhibition,[1],4.59%
O=S(=O)(Cc1ccccc1)Nc1ccc(Br)cn1,inhibition,[1],1.35%
O=C(O)C(Cc1ccccc1)N1C(=O)/C(=C/c2cccnc2)SC1=S (centres undefined),inhibition,[1],5.04%
Clc1ccc(/C=N\Nc2ccccc2)cc1,inhibition,[1],4.31%
CC1(C)CC(=O)c2cc(OCC(=O)NCCN3CCCc4ccccc43)ccc2O1,inhibition,[1],6.69%
CC(=O)Nc1ccc(S(=O)(=O)Oc2ccc(/C=N/N=C3/NC(=O)C(CC(=O)O)S3)cc2)cc1 (centres undefined),inhibition,[1],10.6%
COc1ccc(NC(=O)Nc2cccnc2)c(OC)c1,inhibition,[1],2.93%
CCCCCCC(=O)N(O)C1CC(=O)N(Cc2ccccc2)C1=O (centres undefined),inhibition,[1],37.9% (active)
CCCCC(CCC(=O)Nc1ccccc1C(=O)OCC)C(=O)O (centres undefined),inhibition,[1],0.91%
CCN(CC)S(=O)(=O)c1ccc(C)c(NC(=O)c2cc(C)oc2C)c1,inhibition,[1],3.95%
O=C(O)CCC(=O)N(Cc1ccco1)C1CC(=O)N(c2ccccc2)C1=O (centres undefined),inhibition,[1],7.06%
CCOC(=O)N1CCN(c2c(NCc3ccccc3OC)c(=O)c2=O)CC1,inhibition,[1],1.73%
CCOC(=O)N1CCN(c2c(NCc3ccc(Cl)cc3)c(=O)c2=O)CC1,inhibition,[1],5.09%
COc1ccc(C(=O)N/N=C/c2cc3ccccc3[nH]c2=O)cc1,inhibition,[1],6.42%
COc1cc2ccccc2cc1C(=O)NC(=S)Nc1cccc(C(=O)O)c1C,inhibition,[1],8.01%
COCCNC(=S)N1CCc2cc(OC)c(OC)cc2C1COc1ccc(C(C)C)cc1 (centres undefined),inhibition,[1],15.1%
O=C(Oc1c(CN2CCOCC2)cc(Cl)c2cccnc12)c1ccccc1,inhibition,[1],4.42%
CN1CCN(Cc2cc(Cl)c3cccnc3c2OC(=O)c2cccs2)CC1,inhibition,[1],-1.84%
CCOC(=O)c1cc2c(=O)n3ccccc3nc2n(CCOC)c1=NC(=O)c1ccncc1,inhibition,"at 30 µM, stronger effect = higher value",45.3% (active)
same,inhibition,at 100 µM (top of the series),16.6%
CCOC(=O)c1cc2c(=O)n3ccccc3nc2n(CCCOC)c1=NC(=O)c1ccncc1,inhibition,[1],10.7%
CCOC(=O)c1cc2c(=O)n3ccccc3nc2n(CCOC)c1=NC(=O)C(C)(C)C,inhibition,[1],16.9%
O=C(NCCc1ccccc1)C1CCN(c2nc3ccccc3o2)CC1,inhibition,[1],1.06%
O=S(=O)(c1ccc2c(c1)OCCO2)N1CCC(n2cnc3cc(F)ccc32)CC1,inhibition,[1],2.37%
O=S(=O)(c1ccc2c(c1)OCCO2)N1CCC(n2nnc3cc(C(F)(F)F)ccc32)CC1,inhibition,[1],-4.12%
